The nature of experiment [1]: optical density shifts of acrAB sulA E. coli – strain DRC41, OD650, 48 h, E. coli filamentation inducer project, primary screen (AID 1152).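 Note: E. coli MC1000 strain DRC41 lacking acrAB efflux pump and sulA.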 Conditions: higher = more signal, called active from +8 up or from −8 down.
Experiment [2] can be described thus: probe aLefty1 binding on compound microarray – biochemical, small-molecule microarray, 635/667 nm fluorescence, primary screen (AID 1153).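 Note: score merges spot fluorescence with signal-to-noise ratio from the scanned slide images.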 Conditions: higher = more signal.
Experiment [3] in a line: plasmodial surface anion channel blockers, osmotic lysis – cell-based, P. falciparum Indochina, OD700, 1 h, primary screen (AID 1154). To be noted: P. falciparum Indochina infected RBC osmotic lysis, higher = more signal, called active from +8 up or from −8 down.
Experiment [4] can be described thus: plasmodial surface anion channel blockers, osmotic lysis – cell-based, P. falciparum Indochina, OD700, 2 h, primary screen (AID 1155).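 Note: lysis reports solute entry through the parasite surface anion channel PSAC.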 To be noted: P. falciparum Indochina infected erythrocytes, higher = more signal, called active from +8 up or from −8 down.
Experiment [5] can be described thus: changes in parasitized red cell lysis, either direction – P. falciparum Indochina, OD700, 3 h, PSAC antagonist project, primary screen (AID 1156). Conditions: P. falciparum-infected erythrocytes, osmotic lysis, higher = more signal, called active from +8 up or from −8 down.
Experiment [6] is described as follows: plasmodial surface anion channel blockers, osmotic lysis – cell-based, P. falciparum Indochina, OD700, 18 h, primary screen (AID 1157). To be noted: P. falciparum Indochina infected erythrocytes, osmotic lysis OD700, 18 h; higher = more signal, called active from +8 up or from −8 down.
Experiment [7] can be described thus: S6 kinase pathway phospho-S6 level changes – cell-based, A549, cytoblot, luminescence, serum-stimulated, primary screen (AID 1158).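 Note: serum-stimulated A549 lung adenocarcinoma cells; signal is phosphorylated S6 detected by cytoblot immunostaining with HRP secondary.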 To be noted: 5 h, higher = more signal.
Experiment [8] has as its target NADPH oxidase 2 (Homo sapiens) (UniProt P04839). Put plainly: compounds shifting NOX2 Amplex Red fluorescence – cell-based, HEK293-NOX2, PMA-stimulated, NOX inhibitor project, primary screen (AID 1159). Note: test concentration not given here. Conditions: 45 min, higher = more signal, called active from +8 up or from −8 down.
Experiment [9] addresses NADPH oxidase 4 (Homo sapiens) (UniProt Q9NPH5). Put plainly: compounds shifting NOX4 Amplex Red fluorescence – cell-based, HEK293-NOX4, tetracycline-induced, NOX inhibitor project, primary screen (AID 1160). Conditions: HEK293-NOX4, Amplex Red H2O2 fluorescence, 45 min; higher = more signal, called active from +8 up or from −8 down.
The target in experiment [10] is NADPH oxidase 5 (Homo sapiens) (UniProt Q96PH1). Briefly: compounds shifting NOX5 Amplex Red fluorescence – cell-based, HEK293-NOX5, NOX inhibitor project, primary screen (AID 1161). Conditions: HEK293-NOX5, ionomycin, 45 min, higher = more signal.
NADPH oxidase 5 (Homo sapiens), sequence (Q96PH1 whole entry, looked up): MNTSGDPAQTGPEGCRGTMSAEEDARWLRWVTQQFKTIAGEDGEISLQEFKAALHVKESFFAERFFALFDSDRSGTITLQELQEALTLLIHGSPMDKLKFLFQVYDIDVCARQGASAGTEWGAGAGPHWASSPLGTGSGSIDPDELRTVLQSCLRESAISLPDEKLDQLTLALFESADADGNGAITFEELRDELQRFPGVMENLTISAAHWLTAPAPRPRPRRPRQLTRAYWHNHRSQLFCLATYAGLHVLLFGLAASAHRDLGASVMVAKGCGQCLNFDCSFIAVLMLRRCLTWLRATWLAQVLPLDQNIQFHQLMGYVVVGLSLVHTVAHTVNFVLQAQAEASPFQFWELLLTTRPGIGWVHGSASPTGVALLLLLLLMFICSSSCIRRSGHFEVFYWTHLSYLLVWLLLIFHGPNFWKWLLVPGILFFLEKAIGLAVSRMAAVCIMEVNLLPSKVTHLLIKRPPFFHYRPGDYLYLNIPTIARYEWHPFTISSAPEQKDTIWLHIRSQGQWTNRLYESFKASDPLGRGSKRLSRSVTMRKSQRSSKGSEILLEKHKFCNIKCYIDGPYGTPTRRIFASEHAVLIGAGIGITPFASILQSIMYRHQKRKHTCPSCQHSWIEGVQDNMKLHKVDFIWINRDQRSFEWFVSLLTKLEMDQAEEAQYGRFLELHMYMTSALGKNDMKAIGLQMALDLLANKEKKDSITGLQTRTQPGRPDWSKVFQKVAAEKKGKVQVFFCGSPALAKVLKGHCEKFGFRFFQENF

Active and inactive are the calls of the source.

NADPH oxidase 4 (Homo sapiens), sequence (Q9NPH5 whole entry, looked up): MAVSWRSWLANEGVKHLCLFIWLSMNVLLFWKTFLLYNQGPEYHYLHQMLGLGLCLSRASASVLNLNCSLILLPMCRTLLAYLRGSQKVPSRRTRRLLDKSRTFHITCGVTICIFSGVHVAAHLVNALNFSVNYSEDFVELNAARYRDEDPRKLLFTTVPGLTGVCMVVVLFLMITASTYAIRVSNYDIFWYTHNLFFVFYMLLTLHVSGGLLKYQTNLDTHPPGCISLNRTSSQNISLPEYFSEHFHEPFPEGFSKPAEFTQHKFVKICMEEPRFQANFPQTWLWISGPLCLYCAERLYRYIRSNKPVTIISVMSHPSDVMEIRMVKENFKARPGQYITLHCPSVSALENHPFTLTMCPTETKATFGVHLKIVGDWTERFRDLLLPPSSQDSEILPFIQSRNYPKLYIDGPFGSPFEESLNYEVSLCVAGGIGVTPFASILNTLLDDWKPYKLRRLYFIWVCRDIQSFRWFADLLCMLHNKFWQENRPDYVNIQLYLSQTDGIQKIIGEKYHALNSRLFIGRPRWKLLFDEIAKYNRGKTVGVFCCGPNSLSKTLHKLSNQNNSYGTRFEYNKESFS
NADPH oxidase 2 (Homo sapiens), sequence (P04839 whole entry, looked up): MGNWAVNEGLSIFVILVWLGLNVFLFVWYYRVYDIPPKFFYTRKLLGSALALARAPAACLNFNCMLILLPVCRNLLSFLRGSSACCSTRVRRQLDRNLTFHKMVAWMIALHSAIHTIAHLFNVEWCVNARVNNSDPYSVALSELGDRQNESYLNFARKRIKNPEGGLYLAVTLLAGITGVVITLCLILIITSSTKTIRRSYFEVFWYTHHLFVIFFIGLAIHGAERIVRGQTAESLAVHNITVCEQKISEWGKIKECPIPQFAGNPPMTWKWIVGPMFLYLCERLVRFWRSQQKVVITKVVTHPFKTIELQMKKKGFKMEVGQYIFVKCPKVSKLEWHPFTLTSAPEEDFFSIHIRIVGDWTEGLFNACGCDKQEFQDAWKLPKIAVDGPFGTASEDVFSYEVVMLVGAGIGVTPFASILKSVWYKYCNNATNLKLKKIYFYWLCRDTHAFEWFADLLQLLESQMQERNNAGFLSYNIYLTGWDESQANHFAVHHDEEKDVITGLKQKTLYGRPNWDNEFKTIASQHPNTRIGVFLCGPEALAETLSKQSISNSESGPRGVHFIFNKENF

On to `COc1ccc([Si](C)(C)[C@H]2[C@H](CC(=O)N(CCO)Cc3ccccc3)O[C@@]3(C(=O)N(Cc4cccc(N5C(=O)c6cccc7cccc5c67)c4)c4ccccc43)[C@@H]2C)cc1`, for which the z-score in experiment [1] was 1.33 (inactive); in [3], 13.2 (active); in [4] it was 0.787 (inactive); in experiment [5] it was -0.924 (inactive); in [6] it was -0.34 (inactive); in [7], 2.67. The z-score in experiment [8] was 0.38 (inactive); in experiment [9], 0.39 (inactive); in experiment [10], 1.83. Further, the composite z-score in experiment [2] is -0.0507.

Consider `[N-]=[N+]=NCc1ccccc1C[C@@]1(C(=O)NCc2ccccc2)N=C(c2ccc(OCCCO)cc2)O[C@@H]1c1ccccc1CN=[N+]=[N-]`, for which the z-score was 0.561 (inactive) in experiment [1]; 26.1 (active) in experiment [3]; 15.3 (active) in experiment [4]; 1.58 (inactive) in experiment [5]; 1.87 (inactive) in experiment [6]; -0.633 in experiment [7]. In addition, the values for the z-score in experiment [8], in experiment [9] and in experiment [10] were -1.03 (inactive), -0.17 (inactive) and -0.353, respectively. Further, in [2], the composite z-score is 0.7.

Take `CCN(CC)c1ccc(N2CC=CC34O[C@@H]5C=CCCOC(=O)C5[C@H]3C(=O)N(CCCO)[C@@H]4C2=O)cc1` (stereo not given in full): the z-score in experiment [1] was 1.44 (inactive); in [3], 0.555 (inactive); in experiment [4], -0.829 (inactive); in experiment [5], -0.305 (inactive); in experiment [6], -1.15 (inactive); in experiment [7], 1.09. Also, the z-score is -0.0899 (inactive) in experiment [8], -1.23 (inactive) in experiment [9] and 0.374 in experiment [10]. The same molecule gave a composite z-score in [2] of -0.28.

Consider `Cc1ccc(N2C(=O)c3ccccc3[C@](C)(C(=O)NCCN3CCOCC3)[C@@H]2c2ccc(CO)cc2)nc1`, for which the z-score in experiment [1] was -0.285 (inactive); in experiment [3], 1.12 (inactive); in experiment [4], 0.645 (inactive); in [5], 2.69 (inactive); in [6] it was 0.178 (inactive); in experiment [7] it was -0.113. Further, the z-score is 1.86 (inactive) in experiment [8], 0.236 (inactive) in experiment [9] and 0.286 in [10]. Further, in [2], the composite z-score is -0.229.

On to `C=CC[C@@]1(C(=O)NCCN2CCOCC2)N=C(c2ccc(OCCCO)cc2)O[C@@H]1c1ccccc1CN=[N+]=[N-]`, for which the z-score is -0.121 (inactive) in [1]; 24.4 (active) in experiment [3]; 13.4 (active) in experiment [4]; 2.29 (inactive) in [5]; 0.203 (inactive) in experiment [6]; 1.15 in experiment [7]. In addition, the z-score in [8] is -0.842 (inactive); in experiment [9], 0.908 (inactive); in [10], -0.701. For the same molecule, the composite z-score in [2] came to 0.0193.

On to `C=C(C(=O)CC[C@@H](OC(=O)c1cccnc1)c1ccc(OCCO)cc1)C(C)C`, for which the z-score in experiment [1] is -1.07 (inactive); in [3], 3.66 (inactive); in experiment [4], 2.48 (inactive); in experiment [5] it was -6.06 (inactive); in [6] it was 0.822 (inactive); in experiment [7], -0.917. For the same molecule, the values for the z-score in [8], in [9] and in experiment [10] were -4.23 (inactive), -1.19 (inactive) and -1.6, respectively. In experiment [2], this molecule displayed a composite z-score of 0.0043.

Regarding `Cc1ccc(S[C@]2(C(=O)NCC(F)(F)F)CC(=O)N(C3Cc4ccccc4C3)[C@@H]2c2ccc(CO)cc2I)cc1`, the z-score in [1] is 1.1 (inactive); in experiment [3], 6.63 (inactive); in experiment [4] it was 1.29 (inactive); in experiment [5], 0.577 (inactive); in [6], 0.526 (inactive); in experiment [7], -0.204. Besides, the z-score was 0.994 (inactive) in experiment [8], -1.56 (inactive) in [9] and 1.06 in experiment [10]. The molecule further gave a composite z-score in experiment [2] of 0.0013.

For `CCOC1=C2C(c3ccc(C)cc3)N(S(=O)(=O)c3ccc(C)cc3)CC2n2c(=O)n(-c3ccccc3)c(=O)n2C1` (stereo not given), the z-score in [1] is -0.346 (inactive); in [3] it was 1.08 (inactive); in experiment [4], 1.32 (inactive); in [5], 0.458 (inactive); in experiment [6], 0.807 (inactive); in experiment [7], -0.0263. Moreover, the z-score is 1.22 (inactive) in experiment [8], 0.965 (inactive) in experiment [9] and 0.536 in [10]. In experiment [2], this molecule displayed a composite z-score of 0.175.

`COc1c(C)cc(-c2cc3c(c(-c4ccccc4)n2)[Si](C(C)C)(C(C)C)O[C@H]3c2ccccc2)cc1C`: the z-score in [1] was -1.11 (inactive); in [3], 0.481 (inactive); in experiment [4] it was -0.129 (inactive); in experiment [5] it was -0.561 (inactive); in experiment [6], 0.284 (inactive); in experiment [7], 0.291. In addition, the z-score was -1.36 (inactive) in experiment [8], 0.788 (inactive) in [9] and -0.334 in experiment [10]. This molecule also displayed a composite z-score in experiment [2] of 0.176.

As to `O=C1C2C=CC(C(O)c3ccc(-c4ccccc4)s3)N(Nc3ccccc3F)C2C(=O)N1c1ccccc1` (stereo not given), the z-score in experiment [1] was -1.69 (inactive); in [3], 4.17 (inactive); in experiment [4] it was 1.66 (inactive); in [5], 0.8 (inactive); in experiment [6] it was 1.27 (inactive); in experiment [7] it was -0.501. Moreover, the results for the z-score in experiment [8], in experiment [9] and in experiment [10] were -0.49 (inactive), -4.68 (inactive) and -3.41, respectively. In addition, the composite z-score in experiment [2] was determined as 0.282.

As for `COCC1C2CC[C@H]3C(OCc4ccc(F)cc4C(F)(F)F)OC[C@]4(C)[C@H]3C2=C(CN4C(=O)OC(C)(C)C)[C@H](C)C1COC` (stereo not given in full), the z-score was -1.06 (inactive) in [1]; 2.63 (inactive) in experiment [3]; -0.298 (inactive) in [4]; 0.16 (inactive) in [5]; -0.998 (inactive) in experiment [6]; 2.03 in [7]. Further, the z-score in [8] was -0.834 (inactive); in experiment [9] it was -0.934 (inactive); in [10], -3.41. In experiment [2], this molecule yielded a composite z-score of 0.891.

The values above are taken from PubChem BioAssay.
